Assay outcomes from PubChem BioAssay.
An excerpt weighted towards active compounds, which were near 4.4% of everything screened.
tim23-1 inh = growth inhibitors of tim23-1 mutant yeast, primary screen, luminescence, uHTS. S. cerevisiae tim23-1 growth, BacTiter-Glo luminescence, 24 h. inhibition, % at 20 µM. 1.3% of 330,000 active;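 active = growth inhibition of the mutant yeast at or above 50%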;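 also: temperature-sensitive mutant grown at 25 °C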
PfHsp90 yeast 2 = growth inhibition of PfHsp90-expressing yeast, primary screen, antimalarial PfHsp90 inhibitor project, S. cerevisiae, BacTiter-Glo luminescence, single point, set 2. AID 504621, 2011. inhibition, % at 9.4 µM. BacTiter-Glo ATP, 48 h; yeast lacking PDR1 and PDR3 efflux regulators. 0.32% of 310,000 active;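 active = every replicate shows inhibition above about 80%, whatever the replicate mean, limit read from the data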
tim10-1 inh = growth inhibitors of tim10-1 mutant yeast, primary screen, luminescence, uHTS; S. cerevisiae tim10-1 ts strain growth, BacTiter-Glo, 24 h; inhibition, % at 20 µM; 2.2% of 330,000 active; AID 463190, 2010;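 active = inhibition of at least 40%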;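 also: mutant grown at 25 °C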
TIM10 inh = growth inhibitors of isogenic TIM10 control yeast, primary screen, counter-screen for tim10-1 yeast inhibitor project, luminescence, uHTS; S. cerevisiae TIM10 strain growth, BacTiter-Glo luminescence, 24 h; inhibition, % at 10 µM; 1.4% of 330,000 active; AID 463195, 2010;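 active = inhibition of 40% or more at the single tested concentration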;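 also: wild-type TIM10 isogenic control strain grown at permissive 25 °C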
SUMO Mot1 rescue = yeast Mot1-301 growth rescue at high temperature, primary screen, SUMOylation pathway inhibitor project, S. cerevisiae, ATP luminescence, 38.5C; S. cerevisiae Mot1-301 growth rescue; percent above DMSO median, 100 means doubled; 1% of 320,000 active; growth rescue, % at 18.8 µM; AID 2716, 2010;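 active = every valid replicate shows activation above 250% relative to neutral control wells; inactive = the rest, any valid replicate at or below 250%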
tim10-1 confirm = growth inhibitors of tim10-1 mutant yeast, confirmation, single concentration, luminescence, S. cerevisiae | shares compounds with tim10-1 inh | AID 463213, 2010 | 56% of 7,400 active | S. cerevisiae tim10-1 ts strain growth, BacTiter-Glo, 24 h | inhibition, % at 20 µM;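 active = inhibition of yeast growth at or above a set limit in either of two repeat tests at 20 µM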;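 also: tim10-1 mutant grown at permissive 25 °C to find synthetic lethal compounds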
Each line names hits and unclear results; the compound was inactive in the other large screens (follow-up assays come after a bar, where shown); ! = not active in a repeat.

Cc1csc2nc(O)c(C(=O)NCCCN3CCCC3=O)c(=O)n12	none (no result: PfHsp90 yeast 2)
CCn1c(-c2csc3c2CCC(C)C3)n[nH]c1=S (centres undefined)	tim10-1 inh 48 | tim10-1 confirm inactive
Cc1ccc(SC2=C(N(C)C)C(=O)c3ccccc3C2=O)cc1	none (no result: tim23-1 inh, tim10-1 inh, TIM10 inh, SUMO Mot1 rescue)
CN1/C(=C\C(=O)COC(=O)CN2C(=O)C3CC=CCC3C2=O)C(C)(C)c2ccccc21 (centres undefined)	tim10-1 inh 42 | tim10-1 confirm inactive
COc1cc(CC(=O)Nc2nc(-c3ccccc3)c(C(C)=O)s2)cc(OC)c1OC	none
C/C(=N\O)C1CCCCC1	none (no result: PfHsp90 yeast 2)
O=C(C1CCN(S(=O)(=O)c2cccc3cccnc23)CC1)N1CC=C(c2ccccc2)CC1	tim10-1 inh 43.3 (no result: PfHsp90 yeast 2, SUMO Mot1 rescue) | tim10-1 confirm inactive
Cc1cccn2c(=O)c(C(=O)NC3CCCCC3C)c(O)nc12 (centres undefined)	none
CCn1c(N)cc(=O)[nH]c1=S	none (no result: tim23-1 inh, tim10-1 inh, TIM10 inh, SUMO Mot1 rescue)
COc1cccc(NC(=O)NCCc2ccc(Cl)cc2)c1	none
COc1ccc(-c2c[n+]3c4n2CCCCC4=C(c2ccccc2)C3)cc1	tim10-1 inh 45 (no result: PfHsp90 yeast 2, SUMO Mot1 rescue) | tim10-1 confirm inactive
COCCNC(=S)N1CCN(c2nc(-c3ccccc3)cs2)CC1	tim10-1 inh 41.4 | tim10-1 confirm 32.1
Cn1c(CSc2nnc(SCc3ccccc3)s2)nc2ccccc21	tim10-1 inh 56 | tim10-1 confirm 42
NS(=O)(=O)c1ccc(CNC(=O)/C=C/c2cccc(Cl)c2)cc1	none
CC(=O)N1c2ccc(S(=O)(=O)CCC(=O)O)cc2CC1C (centres undefined)	none
COc1ccc2[nH]c(=O)c(CN(C3CCCCC3)C(c3nnnn3Cc3ccco3)C(C)C)cc2c1 (centres undefined)	tim10-1 inh 41 | tim10-1 confirm inactive
COc1ccccc1N(C(=O)c1csnn1)C(C(=O)NC1CCCC1)c1ccccc1 (centres undefined)	none
COC(=O)c1cccc(Nc2cc(C)nc(-c3ccccc3O)n2)c1	tim10-1 inh 61.9 | tim10-1 confirm 35.0
Cc1ccc(S(=O)(=O)CCc2nnc(NC(=O)c3ccccn3)s2)cc1	tim10-1 inh 44.3 | tim10-1 confirm inactive
COC(=O)c1ccccc1NC(=O)c1ccc2c(c1)OCCO2	none
COc1ccccc1NC(CC(=O)c1ccccc1)C(=O)OCC(=O)c1ccc(Br)cc1 (centres undefined)	tim10-1 inh 45.0 | tim10-1 confirm 37.2
CC(NC(=O)C12CC3CC(CC(C3)C1)C2)C(=O)NN=Cc1ccc([N+](=O)[O-])o1 (centres undefined)	none
Cc1cccc(C)c1NC(=O)CNC(=O)c1ccc2c(c1)NC(=O)CS2	none (no result: SUMO Mot1 rescue)
CCCc1cc(=O)[nH]c2nnc(SCC(=O)NCc3ccc4c(c3)OCO4)n12	none (no result: PfHsp90 yeast 2)
COc1ccc(-c2cc(=O)n(-c3ccc([N+](=O)[O-])cc3)[nH]2)cc1	tim10-1 inh 50 | tim10-1 confirm 38
COc1cc(/C=N/O)cc(Br)c1OCc1ccc(Cl)cc1	tim10-1 inh 44 | tim10-1 confirm inactive
CN(C1CCCCC1)S(=O)(=O)c1ccc2c(c1)CCC(=O)N2	none (no result: SUMO Mot1 rescue)
Cc1ccc(Cl)cc1NC(=O)COC(=O)C12CC3CC(CC(C3)C1)C2	tim10-1 inh 47! | tim10-1 confirm 33
Cc1cc(OCc2cc(C(=O)N3CCN(CC4CC4)CC3)no2)cc(C)c1Cl	none
CCOC(=O)C1(CCCc2ccccc2)CCN(Cc2nccn2CC)CC1	tim10-1 inh 41 (no result: SUMO Mot1 rescue) | tim10-1 confirm inactive
CCCCCCCCCCCCN1[C@@H](CC(=O)O)c2cc(C(F)(F)F)ccc2S1(=O)=O	tim10-1 inh 63.7 | tim10-1 confirm inactive
CN(C)C(=O)Cn1cnc2c(cnn2-c2ccc(F)cc2)c1=O	none
Cc1ccc(SCC(=O)OCC(=O)N(C)CC(=O)Nc2ccccc2Cl)cc1C	none
COc1ccccc1C(=O)O/N=C(/c1ccncc1)c1ccc([N+](=O)[O-])cc1	tim10-1 inh 47.1 | tim10-1 confirm inactive
